Reference: paper PMC5700166
Numbering of substitutions follows the chain as printed.

Legend:
Experiment in all cases: protein-binding microarray (PBM); PBM: ~300 nM protein, 6 mM HEPES pH 7.8, 80 mM KCl, 0.5 mM EDTA, 0.5 mM EGTA, 6% glycerol, 35 ng/ul poly-dIdC, 1% milk, 1 h, room temperature; Ap Aiptasia and Nv Nematostella (sea anemones) / Co Capsaspora / Aq Amphimedon (sponge) / Dm Drosophila / Hu human; RHD is the Rel homology domain; high values mean tight binding
Settings in all cases: dsDNA, one strand shown
GST-Ap-NF-kB RHD = biological target: T1, GST-Ap-NF-kB RHD (Exaiptasia pallida (Aiptasia), UniProt A0A913YAJ5 2-422)
T1 sequence: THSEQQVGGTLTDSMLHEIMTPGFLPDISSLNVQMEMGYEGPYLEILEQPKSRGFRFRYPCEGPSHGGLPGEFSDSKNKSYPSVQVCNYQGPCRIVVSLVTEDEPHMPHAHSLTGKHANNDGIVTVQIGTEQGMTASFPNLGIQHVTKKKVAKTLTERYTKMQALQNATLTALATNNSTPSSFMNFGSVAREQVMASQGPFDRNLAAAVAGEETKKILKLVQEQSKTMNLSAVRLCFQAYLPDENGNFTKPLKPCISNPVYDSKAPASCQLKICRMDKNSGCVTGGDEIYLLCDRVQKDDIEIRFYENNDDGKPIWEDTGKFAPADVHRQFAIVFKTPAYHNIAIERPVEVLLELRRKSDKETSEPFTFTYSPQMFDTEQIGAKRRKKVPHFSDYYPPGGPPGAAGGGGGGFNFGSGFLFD

[1] = biological target: T2, GST-Nv-NF-kB (Cys allele) (Nematostella vectensis, UniProt E5G601 2-411)
T2 sequence: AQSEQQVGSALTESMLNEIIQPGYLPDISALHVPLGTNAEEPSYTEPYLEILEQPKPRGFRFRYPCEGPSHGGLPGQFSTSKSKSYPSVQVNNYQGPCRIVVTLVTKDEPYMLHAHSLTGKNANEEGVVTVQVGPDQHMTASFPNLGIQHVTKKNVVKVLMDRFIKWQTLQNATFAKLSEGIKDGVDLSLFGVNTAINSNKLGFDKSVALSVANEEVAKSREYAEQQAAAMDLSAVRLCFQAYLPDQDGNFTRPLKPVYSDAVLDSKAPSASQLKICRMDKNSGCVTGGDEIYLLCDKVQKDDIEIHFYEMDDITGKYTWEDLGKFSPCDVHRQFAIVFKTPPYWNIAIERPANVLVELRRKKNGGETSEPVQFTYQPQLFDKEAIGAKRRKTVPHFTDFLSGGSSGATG

[2] = biological target: T3, GST-Nv-NF-kB (Ser allele) (Nematostella vectensis, UniProt A7UNT2 2-411)
T3 sequence: T2 sequence with Q21R, C66S, S207N, E215Q, V217A, E225K, A268E, D399E

GST-Co-NF-kB = biological target: T4, GST-Co-NF-kB (Capsaspora owczarzaki, UniProt F1ARL5 200-546)
T4 sequence: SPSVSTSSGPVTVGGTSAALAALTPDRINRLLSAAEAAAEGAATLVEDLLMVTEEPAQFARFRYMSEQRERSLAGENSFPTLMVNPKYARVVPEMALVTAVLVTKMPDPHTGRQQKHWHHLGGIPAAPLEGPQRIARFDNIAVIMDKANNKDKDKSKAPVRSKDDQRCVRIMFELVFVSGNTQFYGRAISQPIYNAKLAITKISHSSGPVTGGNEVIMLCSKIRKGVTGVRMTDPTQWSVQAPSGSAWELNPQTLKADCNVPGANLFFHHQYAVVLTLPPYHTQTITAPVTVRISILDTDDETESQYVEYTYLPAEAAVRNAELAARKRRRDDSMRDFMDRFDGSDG

GST-Dm-Relish = biological target: T5, GST-Dm-Relish (Drosophila melanogaster, UniProt Q94527 99-473)
T5 sequence: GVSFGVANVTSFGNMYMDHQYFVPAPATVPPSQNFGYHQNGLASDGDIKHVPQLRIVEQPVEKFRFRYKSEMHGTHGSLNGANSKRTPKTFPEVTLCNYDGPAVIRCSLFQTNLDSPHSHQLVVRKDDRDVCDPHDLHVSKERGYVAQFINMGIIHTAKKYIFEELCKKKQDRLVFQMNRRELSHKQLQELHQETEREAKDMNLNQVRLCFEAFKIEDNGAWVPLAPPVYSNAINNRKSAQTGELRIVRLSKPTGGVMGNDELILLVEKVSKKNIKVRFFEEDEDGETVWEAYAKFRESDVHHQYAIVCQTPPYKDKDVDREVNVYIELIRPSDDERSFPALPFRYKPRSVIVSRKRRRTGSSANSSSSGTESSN

GST-Aq-NF-kB = biological target: T6, GST-Aq-NF-kB (Amphimedon queenslandica, UniProt A9Y5G7 2-389)
T6 sequence: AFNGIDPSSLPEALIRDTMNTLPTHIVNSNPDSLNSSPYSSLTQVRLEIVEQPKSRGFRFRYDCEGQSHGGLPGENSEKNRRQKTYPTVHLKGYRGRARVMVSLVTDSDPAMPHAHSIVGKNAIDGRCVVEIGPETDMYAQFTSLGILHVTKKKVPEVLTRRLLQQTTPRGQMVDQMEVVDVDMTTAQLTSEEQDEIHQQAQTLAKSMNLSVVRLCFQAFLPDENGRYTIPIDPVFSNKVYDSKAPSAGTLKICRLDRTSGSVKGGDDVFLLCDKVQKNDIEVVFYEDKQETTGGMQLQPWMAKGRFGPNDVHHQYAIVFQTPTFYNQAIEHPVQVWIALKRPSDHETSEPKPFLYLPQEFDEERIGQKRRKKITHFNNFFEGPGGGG

GST-Hu-p50 = GST-Hu-p50 (Homo sapiens, UniProt P19838 7-356)
Chain of GST-Hu-p50 (P19838 7-356): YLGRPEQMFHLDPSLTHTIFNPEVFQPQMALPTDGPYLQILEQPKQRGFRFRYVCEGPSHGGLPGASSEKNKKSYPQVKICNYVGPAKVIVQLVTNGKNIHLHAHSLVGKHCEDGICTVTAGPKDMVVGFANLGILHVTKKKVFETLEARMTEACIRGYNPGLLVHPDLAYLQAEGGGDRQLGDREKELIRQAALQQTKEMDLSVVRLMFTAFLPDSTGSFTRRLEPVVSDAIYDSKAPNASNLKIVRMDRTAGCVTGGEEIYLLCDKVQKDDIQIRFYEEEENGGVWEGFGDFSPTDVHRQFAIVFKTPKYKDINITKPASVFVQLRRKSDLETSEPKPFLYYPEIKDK

Row | Sequence | binding signal (GST-Ap-NF-kB RHD) | binding signal [1] | binding signal [2] | binding signal (GST-Co-NF-kB) | binding signal (GST-Dm-Relish) | binding signal (GST-Aq-NF-kB) | binding signal (GST-Hu-p50)
1 | CCGATTAACATCAGGGACTTTTATGATGTTAATCGGGTCTTGATTCGCTTGACGCTGCTG | 7.76 z-score | 9.97 z-score | 9.79 z-score | 1.97 z-score | 8.37 z-score | 7.89 z-score | 6.59 z-score
2 | CCGATTAACATCAGGATTACCCCTGATGTTAATCGGGTCTTGATTCGCTTGACGCTGCTG | 4.61 z-score | 4.15 z-score | 3.63 z-score | 3.97 z-score | 4.19 z-score | 5.53 z-score | 3.75 z-score
3 | CCGATTAACATCAAAACTTCCCCTGATGTTAATCGGGTCTTGATTCGCTTGACGCTGCTG | 8.71 z-score | 10.4 z-score | 12.1 z-score | 9.44 z-score | 8.98 z-score | 8.18 z-score | 7.33 z-score
4 | CCGATTAACATCAGGACTTCCCCTGATGTTAATCGGGTCTTGATTCGCTTGACGCTGCTG | 10.1 z-score | 10.5 z-score | 9.94 z-score | 4.57 z-score | 9.98 z-score | 10.4 z-score | 6.36 z-score
5 | CCGATTAACATCACGGGGAATTCTGATGTTAATCGGGTCTTGATTCGCTTGACGCTGCTG | 9.62 z-score | 10.1 z-score | 10.3 z-score | 8.83 z-score | 8.15 z-score | 7.98 z-score | 6.54 z-score
6 | CCGATTAACATCAGCATTCCCCCTGATGTTAATCGGGTCTTGATTCGCTTGACGCTGCTG | 7.2 z-score | 7.59 z-score | 7.61 z-score | 6.59 z-score | 4.53 z-score | 5.57 z-score | 6.18 z-score
7 | CCGATTAACATCACGAAACCCCCTGATGTTAATCGGGTCTTGATTCGCTTGACGCTGCTG | 8.57 z-score | 6.39 z-score | 7.65 z-score | 2.69 z-score | 8.51 z-score | 6.37 z-score | 7.11 z-score
8 | CCGATTAACATCAGGCGATCCCCTGATGTTAATCGGGTCTTGATTCGCTTGACGCTGCTG | 5.05 z-score | 4.17 z-score | 5.07 z-score | 1.58 z-score | 6.53 z-score | 5.06 z-score | 3.98 z-score
9 | CCGATTAACATCAGGGGGTGGTATGATGTTAATCGGGTCTTGATTCGCTTGACGCTGCTG | 3.21 z-score | 2.77 z-score | 3.98 z-score | 2.91 z-score | 2.01 z-score | 3.38 z-score | 3.67 z-score
10 | CCGATTAACATCAGGGGGTTTTATGATGTTAATCGGGTCTTGATTCGCTTGACGCTGCTG | 9.65 z-score | 9.57 z-score | 10.2 z-score | 3.52 z-score | 10 z-score | 8.21 z-score | 7.82 z-score
11 | CCGATTAACATCAGATTTTCCCCTGATGTTAATCGGGTCTTGATTCGCTTGACGCTGCTG | 8 z-score | 8.78 z-score | 11 z-score | 9.39 z-score | 4.94 z-score | 7.27 z-score | 6.35 z-score
12 | CCGATTAACATCAGCCCGGGAAATGATGTTAATCGGGTCTTGATTCGCTTGACGCTGCTG | 2.45 z-score | 2.27 z-score | 2.11 z-score | 3.24 z-score | 1.04 z-score | 2.09 z-score | 1.28 z-score
13 | CCGATTAACATCATGGGGGGTAATGATGTTAATCGGGTCTTGATTCGCTTGACGCTGCTG | 3.64 z-score | 3.18 z-score | 2.78 z-score | 5.06 z-score | 2.79 z-score | 3.56 z-score | 3.21 z-score
14 | CCGATTAACATCAAATTTCCCTATGATGTTAATCGGGTCTTGATTCGCTTGACGCTGCTG | 4.13 z-score | 6.5 z-score | 6.37 z-score | 3.02 z-score | 2.55 z-score | 6.3 z-score | 5.04 z-score
15 | CCGATTAACATCAATTCACCCCCTGATGTTAATCGGGTCTTGATTCGCTTGACGCTGCTG | 4.01 z-score | 3.65 z-score | 4.82 z-score | 6.74 z-score | 3.16 z-score | 4.11 z-score | 4.31 z-score
16 | CCGATTAACATCAACTTTCCCCCTGATGTTAATCGGGTCTTGATTCGCTTGACGCTGCTG | 7.6 z-score | 7.45 z-score | 9.1 z-score | 9.36 z-score | 3.9 z-score | 6.57 z-score | 6.16 z-score
17 | CCGATTAACATCACGGGGGATTCTGATGTTAATCGGGTCTTGATTCGCTTGACGCTGCTG | 8.95 z-score | 7.68 z-score | 8.48 z-score | 7.06 z-score | 7.96 z-score | 6.51 z-score | 7.01 z-score
18 | CCGATTAACATCAGGGGATCTTATGATGTTAATCGGGTCTTGATTCGCTTGACGCTGCTG | 7.32 z-score | 7.01 z-score | 7.89 z-score | 3.1 z-score | 6.67 z-score | 6.41 z-score | 6.06 z-score
19 | CCGATTAACATCACTATTTCCCCTGATGTTAATCGGGTCTTGATTCGCTTGACGCTGCTG | 6.35 z-score | 7.42 z-score | 9.8 z-score | 8.77 z-score | 3.62 z-score | 4.85 z-score | 6.08 z-score
20 | CCGATTAACATCAGGGGGAGATATGATGTTAATCGGGTCTTGATTCGCTTGACGCTGCTG | 5.8 z-score | 5.33 z-score | 6.74 z-score | 8.37 z-score | 2.53 z-score | 4.8 z-score | 5.93 z-score
21 | CCGATTAACATCAGGGGAATTAATGATGTTAATCGGGTCTTGATTCGCTTGACGCTGCTG | 6.97 z-score | 9.44 z-score | 10.2 z-score | 7.92 z-score | 7.21 z-score | 6.31 z-score | 6.52 z-score
22 | CCGATTAACATCACATCCCCCCCTGATGTTAATCGGGTCTTGATTCGCTTGACGCTGCTG | 6.1 z-score | 4.66 z-score | 4.88 z-score | 6.54 z-score | 4.53 z-score | 4.42 z-score | 4.32 z-score
